Shown are actives, neighbours in structure and some others; about 10% of the full set was active somewhere.
HP1b chromo inh – blocks HP1-beta chromodomain binding to methylated histone tails; P83916; AlphaScreen HP1-beta / biotin-H3K9me3 peptide binding; Potency, µM (highest dose often 114 µM), for inactives: at the top dose activity change, negative = inhibition, hits mostly inhibitors; 0.56% of 390,000 active; note: potency is the fitted concentration of half-maximal effect; nearly all actives have a fitted effect of over 70% in size
Target sequence (P83916 whole entry, looked up): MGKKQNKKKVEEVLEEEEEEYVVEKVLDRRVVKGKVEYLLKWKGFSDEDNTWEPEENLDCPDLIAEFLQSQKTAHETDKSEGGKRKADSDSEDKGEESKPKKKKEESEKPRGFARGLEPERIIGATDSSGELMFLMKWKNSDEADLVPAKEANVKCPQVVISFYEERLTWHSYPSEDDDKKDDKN
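Compound inhibition of the preformed complex between 50 nM HP1-beta and 50 nM biotinylated H3K9me3 peptide was read by AlphaScreen. Buffer was PBS pH 7.4 with 0.01% Tween-20. Incubations ran 30 min at room temperature, with 10 ug/mL donor/acceptor beads.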
Six1-Eya2 blk – inhibitors of human Six1/Eya2 interaction; AID 651725; activity change, % (no concentration beside the values); Q15475+O00167; AlphaScreen GST-Six1/His-Eya2 binding, biochemical; stronger effect = lower value; 0.56% of 360,000 active; in the data active = activity change below about -65%; inconclusive = mostly about -30% to -63%; note: % is set by controls: 0 for no effect and ±100 for the full control effect
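AlphaScreen with GST-Six1 and His-Eya2 (5X mix: 250 nM and 500 nM), glutathione donor and nickel acceptor beads; buffer 50 mM Tris pH 8.0, 300 mM NaCl, 1 mM TCEP; 1 h at 37 C in the dark.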
BAZ2B block – blocks human BAZ2B | Q9UIF8 | AlphaScreen BAZ2B-H3K14Ac peptide displacement | Potency, µM (doses to about 114 µM), for inactives: at the highest dose activity change, negative = inhibition, actives largely listed as inhibitors | 4.4% of 360,000 active; note: potency is the fitted concentration of half-maximal effect; % is set by controls: 0 for no effect and ±100 for the full control effect; nearly all actives have a fitted effect of over 60% in size
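AlphaScreen displacement: compounds (up to 110uM) incubated 30 min at room temperature with a preformed 50 nM BAZ2B/50 nM biotinylated H3K14Ac peptide complex in PBS pH 7.4 with Tween-20. Donor and acceptor beads at 10 ug/mL final added, 20 min light-protected before reading.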
CtBP-E1A blk – inhibitors of CtBP/E1A interaction. AlphaScreen GST-E1A/His-CtBP binding, 1536-well; stronger effect = lower value. activity change, % (concentration not given with the values). 0.49% of 340,000 active; in the data active = activity change below about -65%; inconclusive = mostly about -30% to -63%; note: % is set by controls: 0 for no effect and ±100 for the full control effect
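Protein mix (5X: 125 nM each GST-E1A, His-CtBP) was incubated with pinned compound 2 h at 37 deg C in dark, in 50 mM Tris pH 8.0 buffer with 300 mM NaCl. Glutathione donor and nickel acceptor beads followed; AlphaScreen signal read after 1 h.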
G9a inh – G9a (human) methyltransferase inhibition; Potency, µM (series often up to 102 µM), without a hit: at the top dose activity, negative = inhibition, hits mostly inhibitors; AID 504332; Q96KQ7; G9a H3K9 monomethylation, AlphaScreen, 2 h; 8.8% of 350,000 active; note: potency is the fitted concentration of half-maximal effect; % is set by controls: 0 for no effect and ±100 for the full control effect; nearly all actives have a fitted effect of over 75% in size
Target sequence (Q96KQ7 913-1193 limits assumed): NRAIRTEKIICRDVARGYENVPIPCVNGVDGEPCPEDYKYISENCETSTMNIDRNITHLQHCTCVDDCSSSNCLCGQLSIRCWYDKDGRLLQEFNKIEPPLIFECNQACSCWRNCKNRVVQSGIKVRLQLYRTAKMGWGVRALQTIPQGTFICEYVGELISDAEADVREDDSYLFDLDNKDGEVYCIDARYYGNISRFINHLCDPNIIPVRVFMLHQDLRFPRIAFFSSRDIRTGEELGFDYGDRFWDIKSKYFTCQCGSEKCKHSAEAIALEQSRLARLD
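Compounds were preincubated with 20 nM G9a for 15 min, after which biotinylated H3K9 peptide (500 nM) and SAM (20 uM) started a 2 h room-temperature reaction. Monomethylated product was quantified by antibody-based AlphaScreen chemiluminescence.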
JMJD2A Tudor – JMJD2A Tudor domain (human) inhibition | 4.4% of 390,000 active | AlphaScreen JMJD2A-Tudor / H3K4me3 peptide binding | Potency, µM (highest dose often 114 µM), inactives show at the top dose activity change, negative = inhibition, usual class: inhibitors; note: potency is the fitted concentration of half-maximal effect; % is set by controls: 0 for no effect and ±100 for the full control effect; nearly all actives have a fitted effect of over 50% in size
* marks the source's active call; other numbers are inactive results; ? = inconclusive; / = not tested or not shown; [ ] = remark or other dose. Unless noted, calls come from the whole dose curve; as a rule, active = well fitted inhibition curve with a large enough effect; inconclusive = small, poorly fitted or top-dose-only effect; inactive = no such curve, though single readings can be large or run the other way.

SMILES | HP1b chromo inh | Six1-Eya2 blk | BAZ2B block | CtBP-E1A blk | G9a inh | JMJD2A Tudor
O=C(/C=C/c1ccc(F)cc1)NC(=S)N1CCCCC1c1cccnc1 (stereo unspecified) | -7% | -1 | -20% | -5 | ? | ?
Cc1cc(NC(=O)/C=C/c2ccccc2Cl)no1 | 16% | 8 | 5% | 23 | -11%[59 µM] | -22%
[O-]c1c[n+](-c2ccc(-[n+]3cc([O-])on3)cc2)no1 | ? | -6 | 50µM* | 5 | -123%[59 µM] | ?
COc1ccc(CCNC(=O)c2ccc(CN3CCC(Cc4ccccc4)CC3)cc2)cc1OC | 18% | 0 | -1% | 4 | -10%[59 µM] | -19%
c1ccc(CSc2ccc(-c3cccnc3)nn2)nc1 | 28% | 6 | 8% | 5 | -1% | -13%
CCOc1ccc(CNS(=O)(=O)c2cc3c(cc2C)NC(=O)CO3)cc1OC | 10%[57 µM] | / | 6% | / | 4%[59 µM] | -7%
CCCCSc1nnc2c(n1)[nH]c1ccccc12 | 23% | -2 | ? | 4 | -3%[12.7 µM] | 22µM*
O=C1CC(c2ccc(F)cc2)c2cc3c(cc2N1)CCC3 (stereo unspecified) | 30% | -13 | 3% | -6 | 10%[59 µM] | -9%
COc1cccc(NC(=O)C(C)(C)C)c1 | 17% | 0 | -8% | -1 | 3.2µM* | -16%
COC(=O)c1c(NC(=O)Nc2ccc(Cl)cc2)sc(C)c1C | 14% | -2 | -1% | 0 | 5%[59 µM] | -13%
COc1ccc(CNC(=O)CCc2nnc3n(CC(C)C)c(=O)c4ccccc4n23)cc1 | 21% | / | -1% | / | 0%[59 µM] | -9%
NS(=O)(=O)c1ccc(NC(=O)CSc2cn[nH]n2)cc1 | 48% | 6 | -3% | 4 | 45µM* | -6%
CN1CCN(CC(=O)Nc2cc(N(C)C)nc3ccccc23)CC1 | 32% | 7 | ? | -1 | 50µM* | -17%
CC1CN(C(=O)COC(=O)c2ccc(O)cc2)CC(C)O1 (stereo unspecified) | 3% | 1 | 6% | -1 | 17% | -10%
CCOC(=O)COn1c(=O)c(-c2ccc(OC)c(OC)c2)[n+]([O-])c2ccccc21 | / | / | -1% | / | 22µM* | /
Cc1ccc(NC(=O)Cn2nc(-c3ccccc3)nc(Cc3ccc(Cl)cc3)c2=O)cc1 | 24% | / | -3% | / | 0%[59 µM] | -11%
Cc1cccc(NC(=O)CSc2cn[nH]n2)c1 | 36% | 1 | 3% | 4 | 40µM* | 5%
Cc1ccc(Nc2c([N+](=O)[O-])c(=O)n(C)c3ccccc23)cc1C | ? | -27 | ? | -30 | -37%[12.7 µM] | ?
Cc1cccc(-c2nc(Cn3c(SCc4cccc(C(F)(F)F)c4)nc4ccncc43)c(C)o2)c1 | 10% | / | 3% | / | -19%[59 µM] | -19%
COc1ccc(N2CCN(C(=O)c3ccc(C)c(NC(=O)C4=C(C)OCCS4)c3)CC2)cc1 | 22% | -8 | 45µM* | -16 | 40µM* | ?
Cc1ccc(C2=Nc3ccccc3N(C(=O)c3ccccc3)C(C)C2)cc1 (stereo unspecified) | ? | 0 | -35% | -6 | -6% | ?
CS(=O)c1ccccc1O (stereo unspecified) | 17% | 4 | -15% | 4 | 12%[59 µM] | -14%
Cc1ccc(/C=N/c2sc3c(c2C#N)CCCCC3)o1 | ? | -30 | 28µM* | -12 | 14µM* | 56µM*
O=[N+]([O-])c1ccc(N/N=C/c2ccccc2O)cc1 | 12% | 7 | -3% | / | 21% | -7%
CN(Cc1cccs1)c1ncnc2ccc(-c3ccc4cn(C)nc4c3)cc12 | / | / | / | / | / | -25%
SMILES | HP1b chromo inh | Six1-Eya2 blk | BAZ2B block | CtBP-E1A blk | G9a inh | JMJD2A Tudor
S=C(c1ccc(-c2cc(Cl)ccc2Cl)o1)N1CCCCC1 | ? | -11 | 28µM* | -3 | ? | ?
COc1ccc(OC)c(C(c2nnnn2C2CCCC2)N2CCN(c3ccccc3)CC2)c1 (stereo unspecified) | -24% | -22 | 50µM* | -5 | 32µM* | 56µM*
CCc1nc2ccc(C(=O)N3CCN(S(=O)(=O)CC)CC3)cn2c1N(CC)CCOC | / | 5 | / | 0 | / | /
O=C(Nc1ccccc1)C1=C(c2ccccc2)S(=O)(=O)CCS1(=O)=O | 55% | ? | -14% | -1 | 28µM* | -2%
O=C(O)c1cccc(Nc2nc(-c3ccccc3)nc3ccccc23)c1 | 16% | ? | ? | -17 | 56µM* | -13%
C=CCn1c(NC(=O)CC)c(C(=O)OCC)sc1=S | -1% | -9 | ? | 5 | 45µM* | -3%[57.1 µM]
CCCC1NC(=O)c2cccnc2-n2c1nc1cc(F)c(F)cc1c2=O (stereo unspecified) | / | 9 | / | 0 | / | /
COc1ccc(-n2c(C)cc(C(=O)CCl)c2C)cc1 | 0% | -9 | 45µM* | -4 | 56µM* | ?
CN(C(=O)c1ccccn1)c1nnc(-c2cnccn2)s1 | 3% | 0 | 79µM* | -7 | 45µM* | -4%
COc1ccc(N2CCC(CNC(=S)Nc3cc(C)cc(C)c3)C2)cc1 (stereo unspecified) | 16µM* | -66* | 3.2µM* | -70* | ? | 20µM*
Cc1ccc(C(=O)Nc2ccc(N3CCCCC3)cc2)cc1 | 21% | / | / | / | / | -20%
CCc1nc2c(cnn2-c2ccc(Cl)cc2)c(=O)n1-c1ccc2c(c1)OCCO2 | -14% | 2 | 8% | -1 | 6%[12.7 µM] | -6%[11.4 µM]
N#Cc1c(NC(=S)NC(=O)C2CCCC2)sc2c1CCCCC2 | -19% | -19 | -1% | -16 | 35µM* | -28%
CN(C)[C@@H]1CCC[C@@H]1OC(=O)C(c1ccccc1)c1ccccc1 | ? | 2 | 35µM* | -11 | 13µM* | 1.1µM*
c1ccc(CSCc2nc3ccccc3[nH]2)cc1 | 40% | 19 | -1% | 4 | -10%[59 µM] | -7%
CC(=O)Oc1cccc(N2C(=O)C3C4C=CC(C4=C(C)C)C3C2=O)c1 (stereo unspecified) | ? | -2 | -5% | -4 | -40%[2.33 µM] | ?
CC(SC(=S)N1CCOCC1)C(=O)O (stereo unspecified) | 15% | 11 | 25µM* | 4 | -1%[12.7 µM] | -21%
COc1ccc(N2C(=O)c3ccccc3NC(=O)C2C(=O)Nc2ccc(N3CCOCC3)cc2)cc1 (stereo unspecified) | / | 0 | / | 10 | / | /
CCN(CC)CCNc1cccc2sc3ccccc3c(=O)c12 | / | -11 | / | -14 | / | /
Cc1cn([C@H]2C[C@H](O)[C@@H](/C=C/C(=O)NCCc3cccnc3)O2)c(=O)[nH]c1=O | / | 7 | / | 5 | / | /

Bioassay records deposited in PubChem BioAssay by National Center for Advancing Translational Sciences (NCATS).
